Assay outcomes (PubChem)
Abs 340nm: compound light absorbance at 340 nm, profiling panel, artefact control, biochemical, MLSMR library, data from PS, PMK, MK assays; compound absorbance at 340 nm, fold over control; fold change at 10 µM; 65,000 tested, under 10 active;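 active = at 10 µM dose, initial 340 nm absorbance at least 2 fold that of control wells; inactive = change under 2 fold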;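 also: initial absorbance extrapolated from kinetic A340 decline of NADH oxidation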
NADH enzymes: inhibitors of PK/LDH coupling enzymes, profiling panel, artefact control, biochemical, MLSMR library; coupled PK/LDH NADH assays, four targets; IC50, µM (series often up to 10 µM), without a hit: at the highest dose inhibition; actives 0.02% (n = 65,000); AID 774, 2007;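 active = single-dose screening hits from any of four coupled enzyme assays that gave an IC50 when retested across doses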;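 also: the DPM-DC format reads NADH fluorescence rather than 340 nm absorbance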
DPM-DC inhibit: S. pneumoniae DPM-DC inhibitors, primary screen, biochemical, PK/LDH-coupled NADH fluorescence | calls only at 10 µM | purified DPM-DC | diphosphomevalonate decarboxylase (Streptococcus pneumoniae D39) | actives 0.49% (n = 65,000);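 active = the 320 compounds with the highest percent inhibition in the single-dose primary screen, excluding strongly autofluorescent ones, cut at about 32% in these data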;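 also: kinetic rate of NADH fluorescence loss reporting ADP formed by the decarboxylase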
PMK inhibit: S. pneumoniae PMK inhibitors, primary screen, biochemical, mevalonate pathway, pilot trial included; phosphomevalonate kinase (Streptococcus pneumoniae D39); purified PMK, PK/LDH-coupled NADH absorbance 340 nm; actives 0.49% (n = 65,000); inhibition, % at 10 µM;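 active = top-ranked compounds by inhibition in the single 10 µM screen, taking a fixed number of the strongest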;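 also: 0% = full reaction with DMSO carrier and 100% = background rate without enzyme reaction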
MK inhibit: S. pneumoniae MK inhibitors, primary screen, biochemical, PK/LDH-coupled NADH absorbance | purified MK, PK/LDH-coupled NADH absorbance 340 nm | actives 0.48% (n = 65,000) | AID 555, 2006 | inhibition, % at 10 µM | mevalonate kinase [Streptococcus pneumoniae D39];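 active = ranked among the strongest by inhibition in the single 10 µM screen, a fixed top-ranked set picked for dose follow-up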
Autofluor 339: intrinsic fluorescence of library compounds, ex339/em460 – biochemical, MLSMR library, data from DPM-DC assay, artefact control, profiling panel | compound autofluorescence, ex339/em460 nm, NADH buffer; active compounds read high; 1 = no-compound wells, NADH background | fluorescence fold increase at 10 µM | actives 5.5% (n = 65,000) | AID 709, 2007;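 active = at 10 µM, mean starting fluorescence two-fold or more over control wells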;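 also: signal is the first read of a kinetic run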
* = called active by the depositor; i = inactive; nt = no result shown; + = active, no number; [ ] = remark or other dose. An excerpt weighted towards active compounds, which were near 6.8% of everything screened.

SMILES	Abs 340nm	NADH enzymes	DPM-DC inhibit	PMK inhibit	MK inhibit	Autofluor 339
CC(=O)N1CCc2cc(S(=O)(=O)NCCC(=O)NC3CCCc4ccccc43)ccc21 (centres undefined)	1	2.0%	i	5.0	5.0	1.01
O=C(c1ccc(N2CCCCS2(=O)=O)cc1)N1CCN(c2ccc(N3CCOCC3)nn2)CC1	1.02	15.0%	nt	20.0	10.0	2.14*
O=C1c2ccccc2C(O)N1Cc1ccco1 (centres undefined)	1.02	6.0%	i	10.0	8.0	1.07
CC(C)c1nc(NCC2CCCO2)c(C#N)c2c1COC(C)(C)C2 (centres undefined)	0.99	3.0%	+[fluoresces]	6.0	2.0	2.4*
O=C(CCCC(=O)N(CC(=O)NC1CCCC1)Cc1ccc2c(c1)OCO2)Nc1ccccn1	0.99	8.0%	i	18.0	5.0	1.04
COc1ccccc1C(c1nnnn1C(C)(C)C)N1CCN(Cc2ccncc2)CC1 (centres undefined)	1.01	16.0%	i	27.0*	0.0	0.79
O=C(COC(=O)c1cc(-c2cccs2)nc2ccccc12)NCc1ccco1	1.04	9.0%	nt	15.0	2.0	4.94*
Cc1cc(N2CCCCC2)n2nc(C)c(-c3ccccc3)c2n1	1.02	9.0%	i	9.0	8.0	1.95
FC(F)(F)c1cccc(N2CCN(Cc3cccnc3)CC2)c1	1.01	9.0%	i	1.0	56.0*	1.04
COc1ccc(C)cc1-n1nnnc1SCc1cc(=O)n2cc(C)ccc2n1	1.12	11.0%	i	12.0	0.0	2.08*
Cc1noc(C)c1COC(=O)CCCc1nc2ccccc2s1	1.01	5.0%	i	9.0	2.0	1.1
O=C(c1ccc(F)cc1)N1CCC(N2CCCCCC2)CC1	1.08	82.0%	+	90.0	78.0*	1.18
CCOC(=O)C1C(=O)CC(C)(O)C(C(=O)OCC)C1c1ccccc1OC (centres undefined)	1.03	6.0%	i	3.0	16.0	1.1
Cc1ccc(S(=O)(=O)Nc2cc(C)nn2-c2ccccc2)cc1	1.02	4.0%	i	5.0	7.0	1.05
N#CC1=C2C=CC=CN2CC1=O	1.04	8.0%	nt	9.0	6.0	2.26*
Cc1cc(-n2c(C)cc(C(=O)COc3ccc4ccc(=O)oc4c3)c2C)no1	1.08	6.0%	nt	12.0	0.0	4.22*
COc1ccc(-c2nc(N3CCOCC3)nc3nn4c(C)c(CCC(=O)O)c(C)nc4c23)cc1	1.08	7.0%	nt	14.0	0.0	4.99*
Cc1cc(C)c2c(N)c(C(=O)Nc3nccs3)sc2n1	1.09	5.0%	nt	6.0	4.0	2.15*
Clc1ccc(-c2nnc3sc(-c4ccc(Br)o4)nn23)cc1	1.02	4.0%	i	14.0	11.0	2.2*
Cc1cnn(C(=S)NCC2CCCO2)c1 (centres undefined)	1.01	2.0%	i	0.0	5.0	1.08
CCc1cc2c3c(c(=O)oc2cc1O)CCCC3	1.2	1.0%	nt	0.0	1.0	2.17*
COc1cc(-n2c(C)nc3cc(C(=O)N4CCOCC4)ccc32)cc(OC)c1OC	1.01	6.0%	i	18.0	0.0	1.09
Cc1cn2nc(N)c3ccccc3c2n1	1	8.0%	nt	13.0	2.0	4.97*
O=C(Nc1nc2ccccc2[nH]1)c1ccc(F)cc1	1.03	7.0%	i	12.0	6.0	0.99
Cc1ccc2nc(NCCO)nc(-c3ccccc3)c2c1	1	17.0%	nt	18.0	15.0	4.95*
SMILES	Abs 340nm	NADH enzymes	DPM-DC inhibit	PMK inhibit	MK inhibit	Autofluor 339
COc1ccccc1-c1nc(C#N)c(N2CCC(Cc3ccccc3)CC2)o1	1.04	12.0%	nt	11.0	12.0	3.91*
CC(Oc1ccc(Cl)cc1Cl)C(=O)Nc1ccc2oc(-c3ccncc3)nc2c1 (centres undefined)	1.02	9.0%	nt	5.0	12.0	3.83*
O=C(c1cc2c(=O)oc3ccccc3c2s1)N1CCOCC1	1.09	10.0%	i	17.0	8.0	0.96
c1ccc2sc(Cc3nnc4n3CCCCC4)nc2c1	1.05	3.0%	i	3.0	6.0	1.09
Cc1[nH]c2ccc(-c3nnc(SCC(=O)N4CCCc5ccccc54)o3)cc2c1C	1.07	14.0%	i	9.0	8.0	1.98
C=CCn1c(=O)/c(=C/c2cc(OC)c(OC)c(OC)c2)s/c1=C(/C#N)c1nc2ccccc2n1C	1.02	1.0%	i	0.0	4.0	1.08
O=c1nc2n(c3sc4c(c13)CCC4)Cc1ccccc1-2	1.06	9.0%	nt	11.0	7.0	2.25*
CN1CCN(c2c(F)cc3c(=O)c(C(=O)O)cn4c3c2SCC4)CC1	1.09	2.0%	nt	1.0	3.0	3.78*
COCCNC(=O)CSc1nc2cc(OC)c(OC)cc2c(=O)n1CCC1=CCCCC1	1	5.0%	i	13.0	1.0	1.07
CCN(CC)CCOC(=O)c1c(C)n(C)c2ccc(OC)cc12	1.02	2.0%	i	5.0	0.0	1.12
COC(=O)Cn1c(=NC(=O)CSC(C)=O)sc2ccccc21	1.08	16.0%	+	12.0	3.0	1.1
c1ccc2sc(SCc3ccc(-c4nnco4)cc3)nc2c1	1.01	14.0%	i	30.0*	5.0	1
CCn1c(=O)cc(OCC(=O)N2CCCC2)c2ccccc21	1.04	0.0%	i	0.0	0.0	1.06
Cc1onc(-c2c(F)cccc2Cl)c1C(=O)OCC(=O)Nc1c(C)n(C)n(-c2ccccc2)c1=O	1.01	4.0%	i	0.0	11.0	1.07
CCOC(=O)C1=C(C)NC(C)=C(C(=O)OC)C1c1cccc(Cl)c1Cl (centres undefined)	0.99	3.0%	i	6.0	7.0	1.39
Cc1ccc2oc(-c3ccc(NC(=O)CC(C)C)cc3)nc2c1	1.09	3.0%	nt	4.0	2.0	2.2*
COc1cc(OC)c(C2CC(=O)N3CN(c4ccc(C)cc4)CSC3=C2C#N)cc1OC (centres undefined)	1.08	18.0%	i	14.0	41.0*	1.08
COc1ccc(C2C3=C(CC(C)(C)CC3=O)Nc3c2c(=O)[nH]c(=O)n3Cc2ccccc2)cc1 (centres undefined)	1.05	6.0%	i	12.0	6.0	1.45
COc1ccc2c(c1)CCc1c(C(=O)Nc3ccc(OC)c(OC)c3)noc1-2	0.99	5.0%	i	16.0	0.0	2.17*
O=C(Nc1cccc(-c2cnc3ccccc3n2)c1)c1ccco1	1.05	2.0%	i	0.0	0.0	1.09
COc1cccc(OC)c1OCCCCN1CCCC1	1.07	20.0%	i	8.0	52.0*	1.01
Brc1ccccc1-c1nnc2sc(Cc3ccccc3)nn12	1.04	6.0%	i	6.0	4.0	1.15
CCN(CC)CCN1C(=O)c2ccccc2NC1c1cc(OC)c(OC)c(OC)c1 (centres undefined)	1.03	2.0%	nt	2.0	1.0	2.3*
